Assay results: article PMC4552634, “A New Set of Chemical Starting Points with Plasmodium falciparum Transmission-Blocking Potential for Antimalarial Drug Discovery” (PLoS ONE, 2015)
Out of some 13,000 compounds screened, about 3,200 (25%) showed an effect of 50% or more. Some of the results follow.

Each compound was assayed on P. falciparum stage V gametocytes. Settings: 48 h, 5 µM; inhibitor.
Set-up: BacTiter-Glo ATP luminescence viability of purified stage V gametocytes in 384-well plates, per cent inhibition versus DMSO

In order of falling “% Inhibition” value:
1. O=C(NC1CCCCC1)N(Cc1ccccc1-c1ccc(CNCCc2ccccc2)cc1)C1CCN(Cc2ccccc2)CC1 [TCMDC-140625]  106.9%
2. O=C(NCCc1ccccc1)N(Cc1ccccc1-c1ccc(CNCCc2ccccc2)cc1)C1CCN(Cc2ccccc2)CC1 [TCMDC-140611]  104.9%
3. CC(=O)N(Cc1ccccc1-c1ccc(CNCCc2ccccc2)cc1)C1CCN(Cc2ccccc2)CC1 [TCMDC-140525]  102.9%
4. CC(C)(C)c1ccc(CNC(=O)c2ccc(CNC3CCC(N)CC3)s2)cc1 (centres unmarked) [TCMDC-140777]  101.7%
5. CCN(CCCN1CCCCC1)c1cc(C)nc(Nc2ccc(C)cc2Br)n1 [TCMDC-132441]  94.55%
6. CC(C)CNCc1cccc(-c2ccccc2CN(C(=O)NCCc2ccccc2)C2CCN(Cc3ccccc3)CC2)c1 [TCMDC-140608]  89.6%
7. CC(C)(C)c1ccc(CNC(=O)/C=C/c2ccc(CNC3CCNCC3)cc2)cc1 [TCMDC-140773]  88.02%
8. CC(C)(C)c1ccc(CNC(=O)c2cc(CNC3CCC(N)CC3)ccc2O)cc1 (centres unmarked) [TCMDC-140776]  87.73%
9. Cc1cc(N(C)CCCN2CCCCC2)nc(Nc2ccc(Cl)cc2)n1 [TCMDC-137485]  86.59%
10. CC(C)CNCc1ccc(-c2ccccc2CN(C(=O)NCCc2ccccc2)C2CCN(Cc3ccccc3)CC2)cc1 [TCMDC-140609]  78.77%
11. Cc1ccc2[nH]c(C3CCCNC3)c(-c3ccncc3)c2c1 (centres unmarked) [TCMDC-134505]  76.33%
12. CC(C)(C)c1ccc(CNC(=O)c2cc(CNC3CCNCC3)ccc2O)cc1 [TCMDC-140775]  70.98%
13. Cc1cc(N(C)C2CCN(C)C2)nc(Nc2ccc(Cl)cc2)n1 (centres unmarked) [TCMDC-137010]  65.31%
14. CCN(CCCN1CCCCC1)c1cc(C)nc(Nc2cccc3c2CCCC3)n1 [TCMDC-132431]  65.25%
15. O=C(c1ccccc1)N(Cc1ccccc1-c1ccc(CNCCc2ccccc2)cc1)C1CCN(Cc2ccccc2)CC1 [TCMDC-140531]  62.45%
16. CCN(CCCN1CCCCC1)c1cc(C)nc(Nc2ccc(Cl)cc2C)n1 [TCMDC-132447]  51.94%
17. CCN(CCCN1CCCCC1)c1cc(C)nc(Nc2cc(Cl)ccc2C)n1 [TCMDC-132446]  50.43%
18. CCCc1ccccc1Nc1nc(C)cc(N(CC)CCCN2CCCCC2)n1 [TCMDC-132434]  49.3%
19. O=C(NCc1ccc(Cl)c(Cl)c1)c1cc(CNC2CCNCC2)ccc1O [TCMDC-140774]  49.2%
20. CC(C)(C)c1ccc(CNC(=O)c2cc(CNC3CCNC3)ccc2O)cc1 (centres unmarked) [TCMDC-140761]  47.42%
21. O=C(NCCc1ccccc1)N(Cc1ccccc1-c1cccc(CNCCc2ccccc2)c1)C1CCN(Cc2ccccc2)CC1 [TCMDC-140610]  46.01%
22. CC(=O)N(Cc1ccccc1-c1cccc(CNCCc2ccccc2)c1)C1CCN(Cc2ccccc2)CC1 [TCMDC-140524]  45.75%
23. CCN(CCCN1CCCC1)c1cc(C)nc(Nc2ccc(Cl)cc2)n1 [TCMDC-137224]  44.32%
24. Cc1cc(N(C)C2CCN(C)CC2)nc(Nc2ccc(Br)cc2)n1 [TCMDC-137015]  43.74%
25. COc1ccc(O)c(C(=O)NCCc2ccc(OC)c(-c3ccc(C(C)(C)C)cc3)c2)c1 [TCMDC-136183]  40.96%
26. CCc1cc(=O)[nH]c(-n2nc(C)cc2NC(=O)CC(c2ccccc2)c2ccccc2)n1 [TCMDC-124942]  38.89%
27. Clc1cc(Nc2ccnc3ccc(Br)cc23)ccc1Oc1ccc2ccccc2c1Cl [TCMDC-124239]  37.87%
28. CCCCCCNC[C@@H](O)[C@H](Cc1ccccc1)NC(=O)c1cc(NCC)cc(N2CCCCS2(=O)=O)c1 [TCMDC-135218]  27.85%
29. COC(=O)CCCCOc1c(OC)cc(Cc2cnc(N)nc2N)cc1OC [TCMDC-137353]  24.77%
30. CCN(CCCN1CCCCC1)c1cc(C)nc(Nc2cc(Br)ccc2C)n1 [TCMDC-132432]  22.76%
31. Cc1cc(N(C)C2CCN(C)CC2)nc(Nc2ccc(Cl)cc2)n1 [TCMDC-132418]  22.03%
32. CC(C)[C@H](NC(=O)c1c(CN2CCC(N3CCCCC3)CC2)c(-c2ccccc2)nc2cc(O)ccc12)c1ccccc1 [TCMDC-140676]  20.63%
33. CCN(CCCN1CCCCC1)c1cc(C)nc(Nc2cc(C)ccc2C)n1 [TCMDC-132449]  18.24%
34. COc1ccc2nccc(NCC3(O)CCN(CC(O)c4ccc5c(c4)NC(=O)CS5)CC3)c2n1 (centres unmarked) [TCMDC-141462]  18.04%
35. CC(C)(C)C/C=C\c1ccc(C(=O)NCC2CC2)cc1 [TCMDC-138516]  17.43%
36. O=C(NCCc1ccccc1)N(Cc1ccccc1-c1cccc(CNCc2ccc3c(c2)OCO3)c1)C1CCN(Cc2ccccc2)CC1 [TCMDC-140614]  15.63%
37. CCN(CCCN1CCCCC1)c1cc(C)nc(Nc2ccc(C)cc2C)n1 [TCMDC-132445]  14.07%
38. CC1(C)N=C(N)N=C(N)N1OCc1cc(Cl)cc2c1OCOC2 [TCMDC-131577]  12.67%
39. CCN(CCCN1CCCCC1)c1cc(C)nc(Nc2ccc(C)cc2Cl)n1 [TCMDC-132442]  11.92%
40. CC(C)[C@H](NC(=O)c1ccc(O)c(-c2ccc(Cl)c(Cl)c2)c1)C(=O)NC1CCCCCC1 [TCMDC-140844]  10.04%
41. Cc1cccc(Nc2nccc(NCC(O)c3cccc(C(F)(F)F)c3)n2)c1 (centres unmarked) [TCMDC-136582]  10%
42. CC(C)(C)c1ccc(CN2CCC(NC(=O)c3ccc(-c4ccccc4Cl)s3)CC2)cc1 [TCMDC-134351]  7.857%
43. Cc1c(Cc2ccccc2Cl)cnc2nc(N)nc(N)c12 [TCMDC-137245]  7.074%
44. COc1ccc(CCNC(=O)c2cc(C)ccc2O)cc1-c1ccc(C(C)(C)C)cc1 [TCMDC-136184]  6.315%
45. CCN(CCCN1CCCCC1)c1cc(C)nc(Nc2ccc(Br)cc2F)n1 [TCMDC-132428]  4.971%
46. CCOc1ccc(N2C(N)=NC(N)=NC2(C)C)cc1 [TCMDC-124280]  3.734%
47. COc1cc(C)nc2ccc(NC(=O)Nc3ccccc3[N+](=O)[O-])cc12 [TCMDC-139396]  3.442%
48. CCc1cc([C@H]2O[C@@H](n3cnc4c(NCC(c5ccccc5)c5ccccc5)nc(NCCNc5ccccn5)nc43)[C@H](O)[C@@H]2O)on1 [TCMDC-138085]  3.442%
49. COC(=O)c1cc(NC(=O)Nc2ccc(Cn3ncc(N4CCCNCC4)c(Cl)c3=O)cc2)cc(C(=O)OC)c1 [TCMDC-133324]  3.06%
50. COc1cc(C(=O)NC2CCN(Cc3ccccc3)CC2)ccc1-c1cc2cc(Cl)c(Cl)cc2[nH]1 [TCMDC-141286]  1.884%
51. COc1ccc2nccc([C@@H](O)CN3CCC(NCc4cc5oc(=O)[nH]c5cc4Cl)CC3)c2c1 [TCMDC-141121]  -3.584%
52. OCC1CCCCN1Cc1cccc(-c2cccc(-c3nc4ccccc4[nH]3)c2)c1 (centres unmarked) [TCMDC-133835]  -3.731%
53. CCN(CCCN1CCCCC1)c1cc(C)nc(Nc2ccc(Cl)cc2)n1 [TCMDC-137488]  -3.889%
54. O=C(Nc1cccc(Cl)c1Cl)N1CCc2cc3nccc(N4CCN5CCC[C@H]5C4)c3cc21 [TCMDC-140054]  -5.668%
55. O=C(Nc1ccc(OC2CCN(Cc3ccc(F)cc3)C2)c(Cl)c1)c1ccsc1 (centres unmarked) [TCMDC-133756]  -6.821%
56. Cc1cc2ncc(C(N)=O)c(Nc3ccc(N4CCOCC4)cc3)c2cc1S(C)(=O)=O.Cl [TCMDC-135825]  -8.581%
57. Cc1cccc2[nH]c(-c3ccc(-c4cccc(NC(=O)Nc5ccsc5)c4)cc3)nc12 [TCMDC-133217]  -11.37%
58. Cc1cccc2nc(-c3cccc(-c4ccc(NC(=O)NC5CC5c5ccccc5)cc4)c3)[nH]c12 (centres unmarked) [TCMDC-133252]  -20.42%
59. CCN(CCCN1CCCCC1)c1cc(C)nc(Nc2ccc3c(c2)CCC3)n1 [TCMDC-132443]  -21.7%
60. CCCCc1ccc(-c2c(N)nc(N)nc2CC)cc1 [TCMDC-138064]  -26.34%
61. CS(=O)(=O)CCOCc1ccc(-c2ccc3ncnc(Nc4ccc(OCc5cccc(F)c5)c(Cl)c4)c3c2)o1 [TCMDC-138529]  -28.77%
62. Cn1nccc1C(=O)NCCNCc1cccc(-c2ccc(-c3nc4ccccc4[nH]3)cc2)c1.O=C(O)C(F)(F)F [TCMDC-133019]  -30.97%
63. CCC(C)NS(=O)(=O)c1ccc2nc(Nc3ccc(C)cc3)n(C(C)C(C)(C)C)c2c1 (centres unmarked) [TCMDC-136230]  -32.2%
64. Cc1cc(O)c(C(C)C)cc1C1(c2cc(C(C)C)c(O)cc2C)OC(=O)c2ccccc21 [TCMDC-123951]  -40.8%
65. Fc1ccc2[nH]c3c(NCCN4CCCCC4)ncnc3c2c1 [TCMDC-123757]  -41.7%
66. CC(C)(C)c1ccc(CN2CCC(NC(=O)c3ccc(-c4cccc(Cl)c4)s3)CC2)cc1 [TCMDC-134352]  -48.88%
67. O=C(/C=C/c1ccc(Cl)c(Cl)c1)NCCCCCCN1CCN(C(=O)Nc2cc(F)cc(F)c2)CC1 [TCMDC-135832]  -49.78%
68. CC(C)(CNC(=O)/C=C/c1ccc(C(F)(F)F)cc1)CNc1cc(=O)c2ccccc2[nH]1 [TCMDC-139403]  -57.07%
